# Screens deposited in PubChem by National Center for Advancing Translational Sciences (NCATS).
# This is one part of a sample in which hits are shown more often than they occur.
# Pf Dd2 growth – blocks in vitro growth of P. falciparum Dd2; 120,000 tested, 4.3% active; Potency, µM (highest dose often 28.9 µM), for inactives: at the top dose activity, negative = inhibition, actives largely listed as inhibitors; P. falciparum Dd2 growth, SYBR Green, 72 h; active = well fitted inhibition curve with a large enough effect;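 also: plate controls were DMSO vehicle for no effect and reference drug for full effect; nearly all actives have a fitted effect of over 65% in size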
#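 Readout: SYBR Green fluorescence, 485 nm excitation, 535 nm emission, after ~16 h lysis at 37C. Before that, Dd2-infected red cells (2.5% hematocrit) grew 72 h with compound, 29 uM top final concentration.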
# * marks the source's active call; other numbers are inactive results; i = inactive; [ ] = remark or other dose. Potency is read from the fitted curve at half-maximal effect.
SMILES,Pf Dd2 growth
COc1ccc(NC(=O)CSc2nncn3c2cc2oc(C)cc23)cc1OC,13%
CC(=O)N1CC2(CCCN2C2COC2)Cc2ccccc21 (stereo not drawn),3%[44.1 µM]
O=C(C[C@@H]1O[C@H](CNC(=O)c2ccccc2)[C@@H](O)[C@H]1O)Nc1ccccc1,-18%[44.1 µM]
COc1cccc(-c2ccccc2NC(=O)C2CCN(Cc3cc(F)ccc3F)CC2)c1,-15%
COc1cccc(N2C(=O)NC(=NC3CCCC3)C23CCCN(CC2CCCCC2)C3)c1 (stereo not drawn),10µM*
O=C(c1ccc(C(F)(F)F)cc1)N1CCC2(CNc3ccccc3[S+](=O)([O-])N2)C1 (stereo not drawn),i
COc1ccc(S(=O)(=O)NC[C@H]2O[C@@H](CO)[C@@H](O)[C@H]2N2CCN(C)CC2)cc1,4%
CNC(=O)[C@@H]1C[C@H](Oc2ccccc2)CN1S(C)(=O)=O,-9%
Cc1cccc(NC(=O)c2c(C)oc3ncnc(N4CCCCC4)c23)c1C,-7%
O=C(c1ccc(F)cc1)c1cn(Cc2ccccc2F)c2cc3c(cc2c1=O)OCCO3,61%[5.79 µM]
O=C(O)CCCC(=O)N1Cc2ccccc2CC2(CCCN(CC3CCCC3)C2)C1 (stereo not drawn),10%
CC(=O)N1C[C@@H]2C[C@H](C1)c1ccc(NC(=O)C3CCCCC3)c(=O)n1C2,14%[44.1 µM]
COc1ccc(CCNC(=O)c2ccc3c(c2)N(Cc2cc(C)ccc2C)C(=O)c2ccccc2S3=O)cc1OC (stereo not drawn),4.5µM*
COc1cccc(-c2cc(C(=O)NCc3nc(-c4ccccc4)n[nH]3)[nH]n2)c1,-17%
C=CCN1CC(C(=O)N2CCN(Cc3ccccc3C#N)CC2)CC1=O (stereo not drawn),-2%
O=[S+]1([O-])NC2(CCN(CC3CCCC3)C2)COc2ccncc21 (stereo not drawn),0%
Cc1ccc(C)c(S(=O)(=O)c2nnn3c2nc(N2CCOCC2)c2ccccc23)c1,-27%
Cc1n[nH]c(C)c1CCC(=O)N1CC[C@@H](NC(=O)c2cccnc2)[C@H](O)C1,-16%
Cc1cc(C)cc(C(=O)NC2CCN(c3cn[nH]c(=O)c3)CC2)c1,i
CCOC(=O)C1CCN(c2c(C(=O)c3ccc(OC)cc3)cnc3ccccc23)CC1,8.9µM*
COCc1cc(CNC(=O)C2COc3ccccc3C2)[nH]n1 (stereo not drawn),-4%
CCS(=O)(=O)N(C1CC1)C1CCOC2(CCN(C(=O)c3ccc(F)cc3)CC2)C1 (stereo not drawn),45%
Cc1ccc(S(=O)(=O)N(CC(=O)NCCSc2ccc(Cl)cc2)c2cccc(Cl)c2)cc1,i
Cc1cccc(=O)n1CCCn1cc(C2CCCNC2)nn1 (stereo not drawn),0%
CC1CCN(C[C@H]2CN3CC[C@H]2C[C@@H]3CNC(=O)c2ccc(N(C)C)cc2)CC1,i
SMILES,Pf Dd2 growth
COc1ccc(CN2CCC(N3CCCCCC3=O)CC2)cc1,13%[44.1 µM]
CCCNC(=O)Cc1ccc(N(Cc2ccc(OC)cc2)C(=O)c2ccco2)cc1,i
COc1ccccc1N1CCN(S(=O)(=O)c2cc(-c3cc(C)no3)ccc2C)CC1,-4%
CC(=O)c1ccc(NC(=O)O[C@@H]2CO[C@H]3[C@@H]2OC[C@@H]3NC(=S)NC2CCCCC2)cc1,-13%
O=C(O)c1ccc(-c2nc3ncccc3[nH]2)cc1,-7%[44.1 µM]
Oc1ccc(-c2nc(C3CC3)nc3c2CN(Cc2ccsc2)CC3)cc1,7.1µM*
Cc1noc(C)c1-c1cc2cc(C(C)C)oc2c(NCCN2CCOCC2)n1,10µM*
Cc1ccn2c(Nc3c(C)cccc3C)c(-c3ccc(Cl)s3)nc2c1,7.9µM*
COc1cccc(CC(=O)N2CCC3(CC2)NC(=O)N(c2ccc(F)cc2)N3)c1,-3%
CCN(CC)C(=O)c1cc2c(n1C)CCN(Cc1ccc(F)cc1)C2,8.9µM*
COc1ccc(CN2Cc3[nH]nc(-c4ccccc4)c3CC2=O)cc1,-17%[44.1 µM]
COc1ccc(S(=O)(=O)N2C[C@@H]3C[C@H](C2)c2c(NC(=O)c4ccco4)ccc(=O)n2C3)cc1,-14%
COCc1nc2nc(-c3ccccc3)c(-c3ccccc3OC)cc2n1C,-6%[44.1 µM]
COc1ccc(OC)c(NC(=O)Cn2c(-c3ccc(F)cc3)nc(C)cc2=O)c1,i
COc1ccccc1-c1cc(Nc2ccc(N3CCOCC3)cc2)c2onc(C)c2n1,i
CC(C)Oc1ccc(C(=O)NC2CCN(c3cn[nH]c(=O)c3)CC2)cc1,i
COc1cccc(CN2CCOC[C@H](Oc3cccnc3)C2)c1,i
O=C1c2cc(N3CCOCC3)nc(-c3ccc(F)cc3)c2CN1Cc1ccccc1,-12%[44.1 µM]
COc1ccc(N2Cc3c(NC4CCCCC4)ncnc3N(C)CC2=O)cc1,5%
O=C([C@H]1C[C@H](Oc2ccccc2)CN1C(=O)NCc1ccc(F)cc1)N1CCOCC1,-15%
CO[C@H]1C(=O)N(C(C)C)[C@H]1C1CCN(C(=O)c2cnn(C)c2)CC1,17%
CCC1Oc2ccc(NC(=O)Cc3ccc(F)cc3)cc2CN(Cc2cccc(OC)c2)C1=O (stereo not drawn),4µM*
COc1cccc(-c2nnc(SCC(=O)N(C)C3CCCCC3)o2)c1,0%
CCCOc1ccc(C2c3c(-c4c(C)cc(C)cc4O)n[nH]c3C(=O)N2CCO)cc1 (stereo not drawn),i
CC1=NS(=O)(=O)N(C)C=C1C(=O)OCc1noc(-c2ccccc2F)n1,24%
SMILES,Pf Dd2 growth
CCc1nc(NC(=O)C2CC(=O)N(c3n[nH]c4cc(Br)ccc34)C2)sc1C (stereo not drawn),-19%
Cc1nn2c(c1-c1ccccc1OCc1ccccc1)N(C(=O)C1CCC1)CCC2,-8%[44.1 µM]
Cc1ncoc1C(=O)N1CCOc2ccc(CCC(=O)NCC3CC3)cc2C1,-9%
O=C(Nc1ccccc1)N1CCc2nnc(C3CC3)n2CC1,-7%
Cc1cc(C)c(NC(=O)CSC2=Nc3ccccc3C3=NC(CC(=O)NCc4cccs4)C(=O)N23)c(C)c1 (stereo not drawn),13µM*
Cc1ccc(CN2COc3ccc4c(-c5ccccc5)cc(=O)oc4c3C2)cc1,0.71µM*
Cc1cnc(C(=O)N2CC(c3nc(CCOCC4CC4)no3)C2)cn1,2%
O=c1cc(-c2ccccn2)oc2c(NCc3ccccc3)nccc12,-14%[44.1 µM]
O=C(Nc1cccc(-c2nc3ccccc3o2)c1)c1cc([N+](=O)[O-])ccc1N1CCOCC1,8.9µM*
Cc1nn2c(c1-c1ccnn1C(C)C)N(Cc1ccc3c(c1)CCO3)CCC2,-19%[44.1 µM]
CCN1C(=O)COC[C@@H]1[C@H](O)c1ccc(NC(=O)COc2ccccc2)cc1,-8%[44.1 µM]
Cc1nc2c(c(-c3ccc(O)cc3)n1)CN(Cc1ccccc1)CCC2,4.5µM*
COc1coc(CN2CCCC(CCc3ccccc3F)C2)cc1=O (stereo not drawn),i
CCc1csc(CNC(=O)c2ccc(N3CCN(C)C(C)C3)nc2)n1 (stereo not drawn),-12%
COc1ccc(C2(C(=O)N3CCc4nn(C)c(=O)n4CC3)CC2)cc1,57%
COc1ccc(S(=O)(=O)c2cn(Cc3ccccc3)c3cc(F)c(F)cc3c2=O)cc1,-24%
Cc1ccc(O[C@H]2CCOC[C@H]2NC(=O)C2(Cn3ccnc3)CC2)cn1,-12%
O=C(c1c[nH]c(=O)c2ccccc12)N1C[C@H](CO)C[C@H](CN2CCCC2)C1,17%
